Assay outcomes deposited in PubChem BioAssay by several laboratories.
CYP2C19 act: cytochrome P450 2C19 (human) activation; P33261; AID 1025; recombinant CYP2C19, luciferin-H EGE luminescence; active compounds read high; 0 = fully inhibited enzyme, 1 = untreated enzyme; activation factor at 5 µM; 96,000 tested, under 10 active;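 active = activation factor of at least 2 at 5 µM in the primary screen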;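 note: 0 = wells with 2.5 mM tranylcypromine and 1 = vehicle-only wells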
CYP2C9 inhib: blocks human cytochrome P450 2C9 | P11712 | CYP2C9 Supersomes, luciferin-H conversion, luminescence | inhibition, % at 5 µM | hit rate 20% among 96,000;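 active = blocking of liver enzyme CYP2C9 beyond about 50% at 5 µM, limit read from the data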
Target sequence (P11712 whole entry, looked up): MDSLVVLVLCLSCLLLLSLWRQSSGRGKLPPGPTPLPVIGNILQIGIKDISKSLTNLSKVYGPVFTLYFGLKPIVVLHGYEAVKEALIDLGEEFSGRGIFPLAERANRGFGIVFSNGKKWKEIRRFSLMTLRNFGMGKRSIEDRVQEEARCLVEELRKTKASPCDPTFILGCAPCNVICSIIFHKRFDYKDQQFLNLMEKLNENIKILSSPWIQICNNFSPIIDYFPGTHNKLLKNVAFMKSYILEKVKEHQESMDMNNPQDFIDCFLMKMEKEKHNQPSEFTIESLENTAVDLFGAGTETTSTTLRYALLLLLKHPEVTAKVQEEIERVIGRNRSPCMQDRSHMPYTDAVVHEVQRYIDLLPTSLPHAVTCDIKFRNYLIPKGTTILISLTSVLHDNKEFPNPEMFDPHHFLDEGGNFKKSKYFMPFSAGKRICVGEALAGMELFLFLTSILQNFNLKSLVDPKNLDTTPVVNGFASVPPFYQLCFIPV
CYP2C19 inhib: inhibitors of human CYP2C19; P33261; CYP2C19 Supersomes, luciferin-H EGE luminescence, 30 min; inhibition, % at 5 µM; hit rate 21% among 96,000;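 active = CYP2C19 inhibition above a set limit at 5 µM in the primary screen, cut at about 50% in these data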;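 note: plate controls were negative control wells for no effect and 2.5 mM tranylcypromine positive control for full effect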
PLK1 inh: PLK1 (human) kinase inhibition; P53350; recombinant PLK1 kinase, TR-FRET peptide phosphorylation; inhibition, % at 10 µM; hit rate 0.53% among 97,000; AID 619;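 active = inhibition of 50% or more in the single-concentration screen; inactive = inhibition below 50%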;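 note: 0% = DMSO max control and 100% = H-89 dihydrochloride min control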
Plk1 PBD FP: inhibitors of human Plk1 polo box domain binding | P53350 | Plk1 PBD phosphopeptide binding, fluorescence polarization | inhibition, %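 (tested at about 20 µM)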 | hit rate 0.13% among 97,000 | AID 693; in the data active = inhibition above about 34%, passing the limit was not always enough
CYP2C9 activ: activators of human CYP2C9; AID 1024; recombinant CYP2C9, luciferin-H conversion, luminescence; active compounds read high; factor 1 = untreated enzyme, 0 = blocked; activation factor at 5 µM; hit rate 1.4% among 96,000;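 active = activation factor of 2 or more for CYP2C9 at a 5 µM dose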;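 note: 0 = sulfaphenazole-blocked wells and 1 = vehicle-only wells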
Starred values were filed as active, the others as inactive; x = no result shown. Rows were chosen to be rich in hits. Some 28% of all compounds tested hit in one or more screens of this group.

SMILES	CYP2C19 act	CYP2C9 inhib	CYP2C19 inhib	PLK1 inh	Plk1 PBD FP	CYP2C9 activ
CCc1ccc2[nH]c(=O)c(CN(CCCN3CCOCC3)C(=O)Nc3ccc(F)cc3)cc2c1	0.4	44	55*	-3	6	0.6
COc1cccc(C2CC(c3ccccc3Cl)n3nnnc3N2)c1 (stereo not given)	0	89*	100*	x	x	0.1
Cc1ccc2c(c1)nnn2C1CCN(C(=O)C23CC4CC(CC(C4)C2)C3)CC1	x	x	x	-22	6	x
CCCC(O)(CCN(C)C)c1ccc(OC)cc1 (stereo not given)	1	-2	2	-13	-24	1
Cc1ccc(CN(Cc2cc3cc4c(cc3[nH]c2=O)OCCO4)Cc2nnnn2Cc2ccco2)cc1	0.1	96*	88*	23	-3	0
CCOc1cc(CNCCSc2nnnn2C)cc(Br)c1OCc1ccccc1	0.1	81*	94*	-11	-7	0.2
CCC(C)(C)NC(=O)C(c1cccn1C)N(C(=O)Cn1nnc2ccccc21)c1ccccc1OC (stereo not given)	1	6	-2	-11	7	0.9
CC(C)NC(=O)C1CCCN(S(=O)(=O)c2ccc(-n3cnnn3)cc2)C1 (stereo not given)	0.9	51*	13	-13	10	0.5
O=C(CSc1cn(CCNC(=O)c2cccs2)c2ccccc12)NCC1CCCO1 (stereo not given)	0.7	81*	34	x	x	0.2
Cc1ccccc1-n1nc2c(c1NC(=O)c1c(-c3ccccc3Cl)noc1C)CSC2	0.7	50*	34	-1	-14	0.5
COc1ccc(N2C(=O)CCC2(C#N)c2ccc(Br)cc2)cc1 (stereo not given)	0.4	9	57*	-10	10	0.9
CCCCn1c(=O)c(-c2ccccc2)c(O)c2ccccc21	0.9	-7	11	-8	-6	1.1
CCn1c2ccccc2c2nnc(SCC(N)=O)nc21	0.8	29	16	-2	16	0.7
CC(C)(CNc1ccc([N+](=O)[O-])cc1Cl)CNS(C)(=O)=O	0.5	44	55*	0	-32	0.6
c1cncc(-c2csc(NCc3ccco3)n2)c1	0.1	74*	86*	-34	3	0.3
O=C(OCn1nnc2ccccc2c1=O)c1cn(-c2ccccc2)nc1-c1cccnc1	0.9	35	11	-18	-4	0.7
CCOC(=O)c1c(NC(=O)Cn2nnc(-c3ccc(Cl)cc3)n2)sc(CC)c1C	0.9	74*	15	-10	-10	0.3
CC1CCc2c(sc3nc(C4CC4)nc(N4CCN(C(=O)c5ccco5)CC4)c23)C1 (stereo not given)	x	x	x	-12	-11	x
CC(C)Cn1c(SCc2nnc(-c3cccs3)o2)nc(O)cc1=O	0.8	75*	24	x	x	0.3
C=CCn1c(SCC(=O)Nc2ccccc2)nnc1-c1cccc(S(=O)(=O)N2CCOCC2)c1	0.3	55*	66*	-7	4	0.5
CC1(C(=O)N(CC(=O)NC2CCCC2)Cc2ccco2)CC(=O)N=C2C=CC=CN21 (stereo not given)	1.1	-8	-5	-9	-9	1.1
CC(Oc1ccc(Cl)cc1Cl)c1nc(-c2ccc(NC(=O)c3ccncc3)cc2)no1 (stereo not given)	x	x	x	-12	2	x
COc1ccc(C=NCC2COc3ccccc3O2)cc1OC (stereo not given)	1.1	-1	-7	-10	0	1
CCCc1nnc(SCC(=O)O)n1/N=C/c1ccc2c(c1)OCO2	1	2	-1	29	17	1
CN1C(=O)/C(=C2\SC(N3CCCCCC3)=NC2=O)c2ccccc21	0.6	-170	45	-35	-8	2.7*
SMILES	CYP2C19 act	CYP2C9 inhib	CYP2C19 inhib	PLK1 inh	Plk1 PBD FP	CYP2C9 activ
COC(=O)CSc1nnc(CNc2ccc(Cl)cc2)n1Cc1ccccc1	0	92*	97*	5	-22	0.1
COc1ccc(Oc2nc(C)cc(C)c2S(=O)(=O)c2ccc(C)cc2)cc1	0.7	34	31	-12	-15	0.7
COc1cccc(NC(=O)c2ccc(CN3CCN(c4ccccc4)CC3)cc2)c1	0.9	30	14	-11	2	0.7
C=C(C)Cn1c(CCNC(=O)CC)nc2ccccc21	x	x	x	-3	-12	x
Cc1cc(NC(=O)CSc2nc(C(C)C)nc3sc4c(c23)CCCC4)no1	0.2	76*	80*	-15	-15	0.2
COc1ccc(NC(=O)CCCCn2c(=O)[nH]c3ccccc3c2=O)cc1	0.6	66*	35	-14	-6	0.3
O=C(Nc1ccc2c(c1)OCCO2)C1CCN(S(=O)(=O)c2ccc3c(c2)OCCO3)CC1	0.8	-73	16	1	-5	1.7
CCn1c(C)c(C)c2cc(C(=O)Nc3cccc(Cl)c3)ccc21	0.9	-140	14	-8	-19	2.4*
O=C(COC(=O)c1cccnc1Cl)c1cccc(Cl)c1	0.4	2	56*	-10	-1	1
CCc1ccc(N(CC(=O)Nc2ccc(OC)cc2OC)S(C)(=O)=O)cc1	0.1	97*	88*	x	x	0
CCCC(=O)Nc1ccc2oc(-c3cccnc3)nc2c1	0.8	5	16	-18	4	1
Cc1onc(-c2ccccc2Cl)c1C(=O)Nc1ccccc1C(=O)NC(C)C	0.6	79*	43	-5	-39	0.2
COc1ccc(N(CC(=O)Nc2ccc3c(c2)OCO3)S(=O)(=O)c2ccccc2)c(OC)c1	0	99*	99*	-10	-2	0
COCCn1c(=NC(=O)CSCC(=O)NC2CCCCC2)sc2cc(OC)ccc21	0.2	57*	82*	-13	-10	0.4
Cc1cccnc1NC(=O)C1CCN(S(=O)(=O)c2cccs2)CC1	1.1	11	-6	-8	-9	0.9
O=C(c1ccco1)N1CCN(/C(=N/S(=O)(=O)c2cccs2)c2ccccc2Cl)CC1	0.6	37	36	-12	2	0.6
O=C(Nc1ccccc1)Nc1cccc(Cl)c1	0.7	-30	30	-32	13	1.3
Cc1ccc(S(=O)(=O)N(Cc2ccc(F)cc2)Cc2ccco2)cc1	0.8	13	21	-8	15	0.9
CC1(C)Cc2c(c(N3CCOCC3)nc3sc(-c4ccc(C(=O)O)o4)c(N)c23)CO1	x	x	x	-9	-7	x
O=C(/N=C1\NC(=O)C(F)(C(F)(F)F)S1)NC1CCCCC1 (stereo not given)	0.9	85*	7	x	x	0.1
CNS(=O)(=O)c1cccc(C(=O)Nc2cccc(Cl)c2)c1	0.3	62*	70*	-9	-14	0.4
COc1ccccc1NC(=O)C(NC(=O)OC(C)(C)C)C(C)OCc1ccccc1 (stereo not given)	0.8	23	22	-4	-8	0.8
Cc1ccccc1C(=O)N1CCC(C(N)=O)CC1	1	8	0	-3	-10	0.9
O=C(Oc1ccccc1)N1CCN(c2ccc(F)cc2)CC1	0.2	-8	85*	-9	-17	1.1
